Source: PubChem BioAssay
PHOSPHO1 block: PubChem AID 1565 | 290,000 tested, 1.1% active | recombinant PHOSPHO1, absorbance phosphatase assay | Phosphoethanolamine/phosphocholine phosphatase (Homo sapiens), Q8TCT1 | inhibition, % at 13.3 µM; in the data active means inhibition above about 60%
Target sequence (Q8TCT1 whole entry, looked up): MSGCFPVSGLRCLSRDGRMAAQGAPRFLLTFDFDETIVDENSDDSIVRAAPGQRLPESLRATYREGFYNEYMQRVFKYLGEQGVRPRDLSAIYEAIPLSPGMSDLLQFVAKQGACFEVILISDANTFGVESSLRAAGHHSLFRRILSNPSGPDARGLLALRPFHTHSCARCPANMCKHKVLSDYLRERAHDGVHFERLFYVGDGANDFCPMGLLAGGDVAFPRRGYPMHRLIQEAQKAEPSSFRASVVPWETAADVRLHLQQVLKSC
ALR H2O2 inh: inhibitors of human ALR sulfhydryl oxidase, primary screen, biochemical, H2O2 detection, HRP-luminol luminescence, single point; FAD-linked sulfhydryl oxidase ALR (Homo sapiens), P55789; purified ALR, DTT oxidation; inhibition, % (no concentration beside the values); 290,000 tested, 3.8% active; AID 485317, 2010;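 active means mean replicate inhibition above about 79%, with every replicate also reaching it, limit read from the data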
Cardio protect: cardioprotection against H2O2-induced cell death, primary screen, uHTS, H9c2 cells, ATPLite luminescence. H9c2 cardiomyocytes, H2O2 injury protection, 2 h. 360,000 tested, 0.63% active. protection from H2O2 cell death, % at 20 µM;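 active means compounds giving at least 50% protection of heart cells from peroxide-induced death in the single-dose screen, raw or plate-pattern-corrected value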
PfGluPho inh: PfG6PD enzyme inhibitors, primary screen, biochemical, fluorescence intensity, uHTS; glucose-6-phosphate dehydrogenase-6-phosphogluconolactonase (Plasmodium falciparum 3D7); inhibition, % at 20 µM; PfGluPho enzyme, NADPH resazurin-diaphorase fluorescence; 350,000 tested, 0.78% active;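 active means inhibition reaching at least a set limit at 20 µM in the primary screen, cut at about 59% in these data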
PfM18AAP inh: PfM18AAP inhibitors, malaria aminopeptidase, primary screen, biochemical, QFRET, recombinant enzyme. inhibition, % at 7.35 µM. 290,000 tested, 1.2% active. H-Glu-NHMec fluorogenic cleavage. M18 aspartyl aminopeptidase (Plasmodium falciparum 3D7). AID 1822, 2009;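 active means inhibition above the campaign mean inhibition over all tested compounds plus 3 SD, cut at about 28% in these data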
Hits are given with their value; – = inactive; · = no result shown. Shown are actives, neighbours in structure and some others; about 5.6% of the full set was active somewhere.

SMILES	PHOSPHO1 block	ALR H2O2 inh	Cardio protect	PfGluPho inh	PfM18AAP inh
CC(=O)NC(c1cc(Cl)c2ccccc2c1O)C(C)C (stereo not given)	·	93.6	–	–	·
CC(NC(=O)Cc1ccc(Br)cc1)c1ccccc1 (stereo not given)	–	–	–	–	–
CSc1nc(C)cc(Oc2ccc(=O)n(C)n2)n1	–	–	–	–	–
O=C(CCc1ccccc1)N1CCN(C(=O)CCc2ccccc2)CC1	·	·	–	–	·
CCOc1ccc(S(=O)(=O)N2CCC(C(=O)NCc3cccnc3)CC2)cc1C	–	–	–	–	–
Cc1cc(NC(c2cccnc2)c2ccc3cccnc3c2O)no1 (stereo not given)	–	–	56.9	–	–
CC(=O)Nc1c(O)nc(SCC(=O)Nc2nnc(CC(C)C)s2)[nH]c1=O	–	85.4	–	–	–
O=C(O)COc1ccc(-c2nc(-c3ccccc3)c(-c3ccccc3)[nH]2)cc1	–	99	–	–	–
COC(=O)c1c(NC(=O)C2CC=CCC2C(=O)O)sc2c1CCCCC2 (stereo not given)	–	–	–	–	29
CCC(C)C(=O)Nc1nnc(CCc2ccccc2)s1 (stereo not given)	·	–	–	–	–
Cc1ccc(C(=O)Nc2ccccn2)cc1S(=O)(=O)N1CCOCC1	·	–	–	–	·
CCOCCn1c(C)c(C(=O)OCC)c2cc(O)c3ccccc3c21	·	·	–	–	·
O=[N+]([O-])c1cc([N+](=O)[O-])c(Oc2cccnc2Br)cc1NN1CCCCC1	–	–	–	–	–
Cc1ccc(C2c3[nH]c4ccccc4c3C[C@H]3C(=O)N(c4ccccc4C(=O)N4CCC[C@H]4C(=O)O)C(=O)N23)cc1 (stereo not given in full)	–	98	–	–	–
CCc1ccc(CC(=S)N2CCOCC2)cc1	–	–	–	–	–
Cc1cc(C)n2nc(C(=O)OCC(=O)Nc3ccc(C)c(S(=O)(=O)N4CCOCC4)c3)nc2n1	·	–	–	–	·
Cc1nc(NC(=O)c2ccccc2)sc1-c1csc(NCc2ccccc2)n1	–	–	–	–	–
CC1CCCC(C)N1CC(O)COc1c(F)cc(Br)cc1F (stereo not given)	–	–	–	–	–
CCC(C)Sc1ccc(-c2nc3cc(C)ccn3c2NC2CCCCC2)cc1 (stereo not given)	·	·	–	–	·
CC(OC(=O)c1ccc2ccccc2c1)C(=O)N(C)Cc1ccccc1 (stereo not given)	·	–	–	–	·
CCn1c(SCC(=O)Nc2nc(-c3ccccc3)cs2)nnc1-c1ccccc1	–	–	–	–	–
S=c1nn[nH]n1C12CC3CC(CC(C3)C1)C2	101.6	–	–	–	–
Nn1cnnc1N/N=C/c1cc(Br)cc(Br)c1O	–	–	–	–	52
O=C(CCn1c(=O)oc2cc(Cl)ccc21)Nc1ccc(O)cc1	–	98	–	–	–
NC(=O)/C(=C\c1ccccc1)NC(=O)c1ccc(NC(=O)c2ccccc2)cc1	–	–	–	–	–
SMILES	PHOSPHO1 block	ALR H2O2 inh	Cardio protect	PfGluPho inh	PfM18AAP inh
O=C(O)c1c(C(=O)O)c(-c2ccc(Br)cc2)n2c1CSC2	–	98	–	–	–
Cc1ccn2c(NC3CCCCC3)c(C(C)C)nc2c1	–	99.1	–	–	–
Cn1cc(/C=N/n2cnc3sc4c(c3c2=O)CCCC4)c2ccccc21	62.0	–	–	–	–
CCn1c(-c2ccccc2)c[nH]c1=S	98.0	99.0	–	–	–
CCn1cnc2cc(NCc3ccc(Br)cc3)ccc21	–	86	·	–	–
Cc1occc1-c1nnc(SCC(=O)c2ccc(F)cc2)o1	–	96.6	–	–	–
COc1ccccc1C#Cc1ccc2c(=O)c3ccccc3n(C)c2c1	–	–	–	–	30
COc1ccc(N2C[C@H](Cc3ccccc3)[C@@H](CC(=O)Nc3ccccc3)C2=O)cc1	·	·	–	–	·
NNc1ccc(Cl)nn1	–	–	–	–	29
COCCCNC(=O)c1ccc2c(=O)n(CC3CCCO3)c(=S)[nH]c2c1 (stereo not given)	–	87	–	–	–
